This is an account of results in article PMC4552634, “A New Set of Chemical Starting Points with Plasmodium falciparum Transmission-Blocking Potential for Antimalarial Drug Discovery” (PLoS ONE, 2015).

Each structure is given as a SMILES string. Like-named read-outs stand apart in the source and are kept apart here. The campaign covered roughly 13,000 compounds. About 3,200 (25%) showed an effect of 50% or more. The list shows a part of the results.

The test system of the test is P. falciparum stage V gametocytes. On the set-up: BacTiter-Glo ATP luminescence viability of purified stage V gametocytes in 384-well plates, per cent inhibition versus DMSO.

As to `O=C(Nc1ccc(Cl)cc1)c1ccc(CN2CCCN(Cc3cccc(F)c3)CC2)cc1` [TCMDC-136404], the % Inhibition – broadly, the drop in the measured response relative to a control, in per cent – (48 h, 5 µM; inhibitor) is listed as -18.08%.
In the case of `N#Cc1ccc(CN2CCCN(Cc3cccc(NC(=O)c4ccc(-c5ccccc5)cc4)c3)CC2)cc1` [TCMDC-141838], the “% Inhibition” value (48 h, 5 µM; inhibitor) worked out at 91.89%.
On to `Cc1ccc(CC(C)NC[C@H](O)c2cccc(Cl)c2)cc1` (stereo partly drawn) [TCMDC-131477], for which the “% Inhibition” value (48 h, 5 µM, inhibitor) is on record as 11.62%.
`CCOP(=O)(OCC)c1ccc(OC)c(-c2ccc[nH]2)c1` [TCMDC-139023]: the “% Inhibition” value (48 h, 5 µM; inhibitor) stood at 22.96%.
Still for that read-out and setting: next, `COC(=O)/C=C/C(=O)N[C@@H]1CC[C@@]2(O)[C@H]3Cc4ccc(O)c5c4[C@@]2(CCN3CC2CC2)[C@H]1O5` [TCMDC-125875]: 50.91%; `C#CCN1CCC2=C(C1)c1c(O)cc(C(C)CCCc3ccc(F)cc3)cc1OC2(C)C` (stereo not drawn) [TCMDC-124277]: -40.47%.
On the same count and under the same terms, with `O=C(/C=C/c1ccc(Cl)c(Cl)c1)NCCCCCN1CCCN(C(=O)Nc2ccc(C(F)(F)F)cc2)CC1` [TCMDC-135757] the figure was 8.096%; with `Cc1cc(C)c(CC(C)NCC(O)c2cccc(C(F)(F)F)c2)c(C)c1` (stereo not drawn) [TCMDC-131460], -4.216%; with `C[C@@H](CC1CCCCC1)NCc1ccccc1O` [TCMDC-140305], 71.87%.
Still for that read-out and setting: with `CCN(CC)CCOC(=O)C(OC)(c1ccccc1)c1ccccc1` [TCMDC-131779] the figure was 18.56%; with `Cc1ccc(CC(C)NCC(O)c2cccc(C(F)(F)F)c2)c(C)c1` (stereo not drawn) [TCMDC-131465], -0.5645%; with `CSc1ccc(C[C@@H](C)NC[C@H](O)c2cccc(Cl)c2)cc1` [TCMDC-131507], 10.96%.
Turning to `Cc1nc(C)c(-c2ccc(Oc3ccc(OC(F)(F)F)cc3)cc2)c(OC(=O)N(CCNC(C)C)C(C)C)c1Br` [TCMDC-132417], the “% Inhibition” value (48 h, 5 µM; inhibitor) was 109%.
Same read-out and setting: next, `CNCCN(C)C(=O)Oc1c(Br)c(C)nc(C)c1-c1ccc(Oc2ccc(OC(F)(F)F)cc2)cc1` [TCMDC-137377]: 86.68%; `CNCCN(C)C(=O)Oc1c(Cl)c(C)nc(C)c1-c1ccc(Oc2ccc(OC(F)(F)F)cc2)cc1` [TCMDC-137384]: 42.19%.
Same read-out and setting: next, `CNCCCN(C)C(=O)Oc1c(Br)c(C)nc(C)c1-c1ccc(Oc2ccc(OC(F)(F)F)cc2)cc1` [TCMDC-132416]: 117.8%; `COc1ccc(CC(C)NCC(O)c2cccc(Cl)c2)cc1C` (stereo not drawn) [TCMDC-131505]: 13.45%.
Still for that read-out and setting: with `CCc1ccc(CC(C)NCC(O)c2ccccc2)cc1` (stereo not drawn) [TCMDC-131463] the figure was 17.08%; with `CN1CC(c2ccc(Cl)c(Cl)c2)OC1=N` (stereo not drawn) [TCMDC-137454], 1.442%; with `Cc1ccc(CC(C)NCC(O)c2cccc(C#N)c2)cc1` (stereo not drawn) [TCMDC-131451], 40.18%.
As for `CCC1(C)CC(CCNCc2ccccc2O)(c2ccc(C)cc2)CCO1` (stereo not drawn) [TCMDC-124003], for the setting “48 h, 5 µM; inhibitor”, the “% Inhibition” value is recorded as 4.575%.
The same measure, in the same setting: next, `COCCSc1ccc(CC(C)NCC(O)c2cccc(Cl)c2)cc1` (stereo not drawn) [TCMDC-131513]: 22.33%; `CCCCCCCCCCS(=O)(=O)N[C@H](COCc1cccc(Oc2ccccc2)c1)COP(=O)(O)OC` [TCMDC-131877]: 13.38%.
The same measure, in the same setting: next, `CC(C)CCN1C(=O)C(NC(=O)Oc2ccccc2)C(=O)N(CC23CC4CC(CC(C4)C2)C3)c2ccccc21` (stereo not drawn) [TCMDC-137160]: -43.48%; `CCCC(=O)c1c(O)c2ccccc2oc1=O` [TCMDC-123881]: 11.83%.
The same measure, in the same setting: with `Cc1ccc(C[C@@H](C)NC[C@H](O)c2cccc(C(F)(F)F)c2)cc1` [TCMDC-131449] the figure was 8.152%.
For the compound `[O-]c1n[n+](C2CCCCC2)no1` [TCMDC-138090], the “% Inhibition” value (48 h, 5 µM; inhibitor) was 57.64%.
For the compound `CCOC(C(=O)OCCN(C(C)C)C(C)C)(c1ccccc1)c1ccccc1` [TCMDC-131391], the “% Inhibition” value (48 h, 5 µM; inhibitor) is reported as -28.65%.
As for `COc1ccc(C[C@@H](C)NC[C@H](O)c2cccc(Cl)c2)cc1F` [TCMDC-131516], the “% Inhibition” value (48 h, 5 µM, inhibitor) turned out to be 9.097%.
On to `Cc1cccc(N2CCN(Cc3cc(Cl)ccc3O)CC2)c1C` [TCMDC-123718], for which the “% Inhibition” value (48 h, 5 µM; inhibitor) is -35.86%.
Still for that read-out and setting: next, `Cc1ccc(C)c(N2CCN(Cc3ccccc3O)CC2)c1` [TCMDC-123518]: 7.065%; `Oc1cc2c(cc1CN1CCN(Cc3ccccc3)CC1)CCC2` [TCMDC-125104]: 73.14%; `COc1ccc(O)c(CN2CCN(c3cc(C)ccc3C)CC2)c1` [TCMDC-124056]: 6.084%.
On the same count and under the same terms, next, `CCN(CC)CCN1C(=O)C(O)(c2ccccc2Cl)c2c1cc(C(N)=O)cc2C(F)(F)F` (stereo not drawn) [TCMDC-133544]: 37.34%; `COc1ccc(CC(C)NCC(O)c2cccc(Br)c2)cc1` (stereo not drawn) [TCMDC-131496]: 20.1%.
With `COc1ccc(C[C@@H](C)NC[C@H](O)c2cccc(Cl)c2)cc1F` [TCMDC-131502], for the setting “48 h, 5 µM, inhibitor”, the “% Inhibition” value was 8.677%.
As to `COC(C(=O)OCCC1CCCN1C)(c1ccccc1)C1CCCCC1` (stereo not drawn) [TCMDC-131374], where the note is “48 h, 5 µM; inhibitor”, the “% Inhibition” value is given as 34.4%.
The same measure, in the same setting: next, `COC(C(=O)OCCC1CCCN1C)(c1ccccc1)c1ccccc1` (stereo not drawn) [TCMDC-131780]: 73.28%; `CCOC(C(=O)OCC1CCCN1C)(c1ccccc1)c1ccccc1` (stereo not drawn) [TCMDC-131676]: 62.64%; `CCOC(C(=O)OCC1CCCN(C)C1)(c1ccccc1)c1ccccc1` (stereo not drawn) [TCMDC-131382]: 13.79%.
Turning to `CCCCOC(C(=O)OCC1CCCN1C)(c1ccccc1)c1ccccc1` (stereo not drawn) [TCMDC-131730], the “% Inhibition” value (48 h, 5 µM; inhibitor) was -23.33%.
The same measure, in the same setting: next, `CCOC(C(=O)OCC1CCCN1C(C)C)(c1ccccc1)c1ccccc1` (stereo not drawn) [TCMDC-131750]: -3.502%; `Cc1ccc(CC(C)NCC(O)c2cccc(Br)c2)cc1` (stereo not drawn) [TCMDC-131444]: 5.106%; `CCN(CC)CCN1C(=O)C(O)(c2ccccc2Cl)c2c1cc(C#N)cc2C(F)(F)F` (stereo not drawn) [TCMDC-132583]: -22.22%.
Still for that read-out and setting: with `CCCCCC(C)C(C)c1cc(OC(N)=O)c2c(c1)OC(C)(C)C=C2c1ccncc1` (stereo not drawn) [TCMDC-131796] the figure was -24.09%.
Same read-out and setting: next, `O=P(O)(O)Oc1c(Br)cc(Br)cc1-c1cc(Br)cc(Br)c1O` [TCMDC-131736]: 1.085%; `COc1ccccc1CC(C)NCC(O)c1cccc(Cl)c1` (stereo not drawn) [TCMDC-131497]: -23.86%; `COc1cc(NCCCNC(=O)c2cn(Cc3ccccc3)c3ccccc23)nc2ccccc12` [TCMDC-140140]: 60.42%.
